# An excerpt weighted towards active compounds, which were near 0.99% of everything screened.
# TRPML1 inh: qHTS for Inhibitors of the Human Mucolipin Transient Receptor Potential 1 (TRPML1); Mucolipin-1 (Homo sapiens), Q9GZU1; TRPML1-inducible cells, Ca2+ dye fluorescence, FDSS; stronger effect = lower value; inhibition of EC80 agonist-evoked calcium signal; activity change, negative = inhibition, % (concentration not given with the values); actives 0.02% (n = 390,000); AID 624415, 2012; in the data active = activity change below about -50%; inconclusive = between about -30% and that limit;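 also: stimulus is agonist 54-4 at its EC80 concentration; % is scaled to controls: 0 for no effect and ±100 for the full control effect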
# Target sequence (Q9GZU1 whole entry, looked up): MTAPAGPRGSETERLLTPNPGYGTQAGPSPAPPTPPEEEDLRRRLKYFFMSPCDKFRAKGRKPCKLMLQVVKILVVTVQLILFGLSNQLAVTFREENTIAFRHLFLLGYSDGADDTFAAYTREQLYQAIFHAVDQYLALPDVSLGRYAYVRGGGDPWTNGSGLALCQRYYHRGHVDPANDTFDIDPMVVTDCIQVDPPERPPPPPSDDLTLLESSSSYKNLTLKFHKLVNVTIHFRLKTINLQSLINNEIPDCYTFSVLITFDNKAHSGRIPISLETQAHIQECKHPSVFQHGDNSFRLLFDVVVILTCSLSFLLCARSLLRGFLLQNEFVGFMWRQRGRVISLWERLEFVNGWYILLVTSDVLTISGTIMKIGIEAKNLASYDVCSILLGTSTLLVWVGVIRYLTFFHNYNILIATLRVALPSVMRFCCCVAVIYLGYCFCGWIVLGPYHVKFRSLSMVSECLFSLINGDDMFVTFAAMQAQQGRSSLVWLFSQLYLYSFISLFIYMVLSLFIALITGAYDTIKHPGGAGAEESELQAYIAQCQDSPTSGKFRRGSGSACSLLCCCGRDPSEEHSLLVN
#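 Calcium fluorescence in TRPML1-DL cells induced overnight with Tet: a 110 s read after compound pin addition, then a 110 s antagonist read after challenge with 54-4 at 4 uM final (EC80).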
# TRHR agonist-1: qHTS for Small Molecule Agonists and Allosteric Enhancers of Human TRH Receptor: Primary Screen for Agonists | TRHR cells, calcium flux fluo-8, FDSS agonist mode | activation, % at 2 µM | actives 0.18% (n = 360,000) | AID 493084, 2011; in the data active = activation above about 30%; also: 0% is about no effect
#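 TRHR-expressing cells, plated overnight in medium with 10% serum, were loaded with fluo-8 calcium dye at room temperature. After a 10 s baseline, library compound was pin-added and calcium release was recorded kinetically (ex 480/em 530) as agonist response.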
# TRPML1 ag: qHTS for Agonists of the Human Mucolipin Transient Receptor Potential 1 (TRPML1). AID 624414, 2012. actives 0.12% (n = 410,000). activation, % (test concentration not listed). Mucolipin-1 (Homo sapiens), Q9GZU1. TRPML1-expressing cells, Ca2+ dye fluorescence, FDSS; in the data active = activation above about 50%; inconclusive = mostly about 30% to 49%; also: 0% is about no effect
#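 Calcium fluorescence on an FDSS kinetic reader gave the read-out. Tet-induced TRPML1-DL cells were plated overnight, dye-loaded (Ca8 with quencher, 45-90 min, room temperature, dark), then read 110 s after compound addition, and again 110 s after 4uM final 54-4 (EC80).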
# TRPV1 ag: HTS Assay for Compounds that Act as Agonists of the Vanilloid Receptor 1; TRPV1-expressing cells, Fluo-8 calcium influx, agonist mode; activation, % at 8.33 µM; actives 0.19% (n = 320,000); in the data active = activation above about 80%; inconclusive = between about 30% and that limit; also: 0% is about no effect
#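 TRPV1-expressing cells were cultured overnight at 35.5C and loaded with Fluo-8 calcium dye for 40 to 90 min at room temperature. After a 10 s baseline, compound was added and calcium influx was read kinetically for 3 min (ex 480/em 520 nm).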
# TRPV1 potentiator: HTS Assay for Compounds that Act as Potentiators of the Vanilloid Receptor 1. TRPV1-expressing cells, Fluo-8 calcium influx, capsaicin EC20 potentiation. potentiation, % at 8.33 µM. actives 0.02% (n = 320,000); in the data active = potentiation above about 80%; inconclusive = between about 30% and that limit; also: 0% is about no effect
#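 Fluo-8 calcium influx in TRPV1-expressing cells, kinetic read (ex 480/em 520 nm). Compound added and read 3 min for agonist activity, followed by capsaicin at EC20 final and 2 min further read for enhancement.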
# TRHR enhancer-1: qHTS for Small Molecule Agonists and Allosteric Enhancers of Human TRH Receptor: Primary Screen for Enhancers; enhancement, % at 2 µM; Thyrotropin-releasing hormone receptor (Homo sapiens), P34981; TRHR cells, fluo-8 calcium fluorescence, EC20 TRH enhancement; actives 0.66% (n = 360,000); AID 493056, 2011; in the data active = enhancement above about 30%; also: 0% is about no effect
#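 Enhancer read-out: after compound pinning and an initial kinetic agonist-mode read, an EC20 of TRH (10 nM final) was injected and fluo-8 calcium signal (Ex 480/Em 530) followed at 1 s/cycle for 100 cycles in TRHR-expressing cells.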
# TRHR enhancer-2: qHTS for Small Molecule Agonists and Allosteric Enhancers of Human TRH Receptor: Confirmation Screen for Enhancers. shares compounds with TRHR enhancer-1. AID 493076, 2011. 970 tested, under 10 active. TRH receptor cell assay, enhancer confirmation qHTS. activity change, negative = inhibition, % at 46.1 µM;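 also: compound effect scored on response to added TRH at EC20 of 10 nM; 0% is about no effect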
# TRHR agonist-2: qHTS for Small Molecule Agonists and Allosteric Enhancers of Human TRH Receptor: Confirmation Screen for Agonists; shares compounds with TRHR enhancer-1; TRHR-expressing cells, agonist activation read-out; Potency, µM (highest dose often 46.1 µM), inactives show at the highest dose activation, actives largely listed as activators; actives 8% (n = 970); AID 493078, 2011; also: potency is read from the fitted curve at half-maximal effect; 0% is about no effect; nearly all actives have a fitted effect of over 75% in size
# An asterisk follows results filed as active; ? = inconclusive; / = no result given. Unless noted, calls follow the shape of the dose curve; as a rule, active = well fitted curve in the direction sought with a large enough effect; inconclusive = small, poorly fitted or top-dose-only effect, or another doubt; inactive = no such curve, though single readings can be large; an effect the other way counts as inactive or inconclusive.
SMILES,TRPML1 inh,TRHR agonist-1,TRPML1 ag,TRPV1 ag,TRPV1 potentiator,TRHR enhancer-1,TRHR enhancer-2,TRHR agonist-2
CC(C)c1ccc(Cn2cnc3c(cnn3C(C)(C)C)c2=O)cc1,9,/,2,/,/,/,/,/
Cc1ccc2c(c1C)-c1c(ccc(C)c1C)C(=O)C2=O,-9,/,13,/,/,/,/,/
CN(C(=O)c1cccc(NC(=O)c2ccco2)c1)c1ccccc1,-12,34*,1,3,-16,1,0,-1%
O=C(C[n+]1csc2ccccc21)c1ccc(I)cc1,/,/,-1,/,/,/,/,/
O=C(O)CN1C(=O)NC2(CCCc3ccccc32)C1=O (stereo not given),8,1,0,-4,1,2,/,/
NS(=O)(=O)c1ccc(NC(=O)CSC2CCCCC2)cc1,0,0,0,?,-17,45*,-1,0%
COc1ccccc1Nc1nc(-c2cccs2)cs1,-1,1,-1,0,-11,44*,-5,5%
CCN(CC)c1ccc(/C=C/C2=C3C=CC=CC3NC=C2)cc1 (stereo not given),/,/,18,/,/,/,/,/
CCN(CC)c1ccc(CN2CCC(C(=O)NCc3ccc(C)cc3)CC2)cc1,18,0,0,-13,6,45*,9,2%
CCCCNC(=O)c1cc(-c2ccc(F)cc2)on1,-20,0,2,-1,1,41*,-2,6%
O=C1CC(c2ccccc2)CC(O)=C1C=NCc1ccccc1 (stereo not given),-17,0,1,1,-3,-8,/,/
O=[N+]([O-])c1ccc(/C=C/c2ccnc3ccccc23)c([N+](=O)[O-])c1,/,/,0,/,/,/,/,/
CN(C)C(=O)/C(=C/c1cn(-c2ccccc2)nc1-c1cccc([N+](=O)[O-])c1)NC(=O)c1ccccc1,-5,-1,-1,-5,13,43*,4,-1%
CCCN1C(=O)c2ccccc2NC1c1ccc(OC)c(COc2cccc(C)c2C)c1 (stereo not given),/,/,-1,/,/,/,/,/
O=C(CNC(=O)C1CCCCCC1)OC(C(=O)Nc1cc(C(F)(F)F)ccc1Cl)c1ccccc1 (stereo not given),/,-1,/,/,/,1,/,/
CCOC(=O)CSc1ccc2nnc(-c3ccncc3)n2n1,0,-1,0,-1,?,52*,4,3%
Cc1cc(C)c(Cn2c3ccccc3c3cnn(CC(=O)NCc4ccc(Cl)cc4)c(=O)c32)c(C)c1,5,0,-1,/,/,13,/,/
Cc1ccc(C(=O)C[n+]2cccc3cccc(O)c32)cc1,/,/,6,/,/,/,/,/
CC(C)CCNC(=O)NC(=O)CSc1nnc(-c2ccccc2Br)o1,9,0,0,0,10,42*,-3,2%
N#CC1=C(N)Oc2cc(O)c(Cl)cc2C1c1cccnc1 (stereo not given),-12,65*,?,13,1,-1,5,?
COC(=O)NNC(=O)c1ccc(Cl)cc1Cl,3,0,0,-7,2,12,/,/
COc1ccc(CCC(=O)O)cc1,/,/,-1,/,/,/,/,/
CC(C)CCNC(=O)NC(=O)CSc1ccc(S(=O)(=O)N2CCOCC2)cn1,9,-1,1,6,-7,63*,13,-1%
Cc1cccc(S(=O)(=O)Nc2nc3ccccc3nc2Nc2ccc3c(c2)OCO3)c1,-18,0,0,4,-2,44*,-10,2%
CCOC(=O)C1=C(O)/C(=C/c2cc(OC)c(O)c(OC)c2)SC1=Nc1ccc(OC)cc1,6,27,11,?,-1,8,-1,?
SMILES,TRPML1 inh,TRHR agonist-1,TRPML1 ag,TRPV1 ag,TRPV1 potentiator,TRHR enhancer-1,TRHR enhancer-2,TRHR agonist-2
COc1ccccc1CNC(=O)N1CCN(S(=O)(=O)c2ccc(C)cc2)CC1,-4,-1,0,13,-11,42*,-9,-1%
COc1ccc(-c2nc3cc(C)ccn3c2NC(=O)c2c(F)cccc2Cl)cc1,3,2,2,22,-6,56*,?,5%
COc1ccc(Cn2nnnc2C(c2ccccc2)N2CCN(C3CCCC3)CC2)cc1 (stereo not given),-2,0,1,1,1,48*,-2,8%
Cc1ccc2cc(NC(=O)c3ccccc3C)ccc2n1,3,0,0,-6,14,50*,2,1%
COc1ccc(C(=O)NCCc2nnc3ccc(SCC(=O)NCc4ccccc4)nn23)cc1,-4,-1,1,?,-6,64*,-6,-1%
COc1cc(C(=O)NCc2ccccc2)ccc1OC(F)F,-10,-1,3,26,-20,4,/,/
C[C@@H]1[C@H](c2ccccc2)OCCS(=O)(=O)N1Cc1ccccc1F,/,/,-1,/,/,/,/,/
COC(=O)NNC(=O)C12CC3CC(CC(C3)C1)C2,-5,0,0,-11,10,23,/,/
O=C(CNC(=O)c1ccccc1)OC(C(=O)Nc1ccc2c(c1)OCO2)c1ccccc1 (stereo not given),/,-1,/,/,/,-1,/,/
CCOC(=O)CNS(=O)(=O)c1ccc(F)cc1Br,-6,/,1,/,/,/,/,/
CCCOc1ccc(/C=C2\SC(=S)N(CC3CCCO3)C2=O)cc1 (stereo not given),22,1,0,3,-4,-4,/,/
CN(C)c1ccc(/C=N/NC(=O)Cn2nnc3ccccc32)cc1,-2,29,1,3,-11,2,?,1%
COc1ccccc1-n1nnnc1SCC(=O)Nc1ccccc1,11,0,-1,-2,-2,56*,-4,2%
Cc1cc2c(s1)c1cnn(Cc3ccc(S(C)(=O)=O)cc3)c(=O)c1n2C,/,-1,/,/,/,-1,/,/
CCCCc1cc(=O)oc2cc(OCC(=O)N(CC)CC)c(Cl)cc12,-4,0,0,7,-13,66*,-5,0%
O=C(CSc1ccc(-c2ccc(F)cc2)nn1)N1CCOCC1,11,0,0,5,-11,50*,-5,1%
